Screens from PubChem.
Only some compounds are listed: those with a hit (about 5.9% of all), similar ones and a draw of the others.
VP16 counter: Gal4-VP16 reporter inhibition counter-screen; Drosophila S2 Gal4-VP16 UAS-luciferase, luminescence, 20 h; Potency, µM (titrated, usually from 53.6 µM), actives largely listed as inhibitors; hit rate 3.5% among 310,000; AID 2546;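 further: Gal4-VP16 expression switched on by copper sulfate through the metallothionein promoter; nearly all actives have a fitted effect of over 50% in size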
GLP1R ag: GLP-1 receptor (human) agonism; Potency, µM (doses to about 45.6 µM), most hits filed as activators; HEK293 GLP-1R CRE-luciferase, luminescence, 4-6 h; cells express a hypersensitive GLP-1R form; hit rate 0.007% among 380,000; P43220
Target sequence (P43220 whole entry, looked up): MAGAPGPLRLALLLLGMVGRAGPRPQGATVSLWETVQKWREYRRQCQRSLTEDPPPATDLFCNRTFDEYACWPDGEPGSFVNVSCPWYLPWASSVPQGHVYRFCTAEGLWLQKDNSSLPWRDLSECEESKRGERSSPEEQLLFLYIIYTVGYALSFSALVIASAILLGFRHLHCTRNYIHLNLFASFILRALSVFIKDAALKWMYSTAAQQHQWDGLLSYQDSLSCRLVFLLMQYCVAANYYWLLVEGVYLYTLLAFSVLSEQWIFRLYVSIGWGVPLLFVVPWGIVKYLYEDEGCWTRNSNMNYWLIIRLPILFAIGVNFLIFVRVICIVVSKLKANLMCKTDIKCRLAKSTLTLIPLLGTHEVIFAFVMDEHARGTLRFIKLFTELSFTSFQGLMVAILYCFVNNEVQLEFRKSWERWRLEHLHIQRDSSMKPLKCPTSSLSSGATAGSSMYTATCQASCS
HEK293 tox: cytotoxic in the GLP-1 receptor inverse agonist counter-screen; HEK293 cAMP-luciferase reporter cells, luminescence, 24 h; Potency, µM (series often up to 38.3 µM), hits mostly inhibitors; hit rate 0.13% among 410,000;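 further: loss of luciferase light is scored as toxicity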
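Here, cytotoxicity is scored as loss of luminescence. The MLSMR collection was tested on cells seeded in medium containing 10% Nu serum, with a 24 hr compound exposure preceded by 12 hours of culture.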
GLP1R inv ag: acts as inverse agonist at human GLP-1 receptor. HEK293 GLP-1R CRE-luciferase, luminescence, 24 h; GLP-1R form is constitutively active. Potency, µM (doses to about 38.3 µM), most hits filed as inhibitors. hit rate 1.6% among 410,000. AID 624417; further: nearly all actives have a fitted effect of over 55% in size
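Cells are plated, allowed 12 hours at 37 deg C, then treated with compounds for 24 hr before luciferase detection reagent is added and luminescence is read after 12 min at room temperature. The HEK293 line carries constitutively active GLP-1R with a cAMP-responsive reporter.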
RORgamma inh: ROR gamma (mouse) transcription inhibition. P51450. Drosophila S2 Gal4-RORgamma UAS-luciferase reporter, 20 h. Potency, µM (titrated, usually from 53.6 µM), most hits filed as inhibitors. hit rate 5.4% among 310,000. AID 2551; further: nearly all actives have a fitted effect of over 60% in size
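Luminescence from a UAS-regulated Photinus luciferase reporter in stably transfected Drosophila Schneider cells is measured; decreased signal marks ROR gamma inhibition. Fusion expression is induced by 700 uM copper sulfate for 20 hr.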
Numbers stand for hits; 0 = inactive; ? = inconclusive; - = no result shown; ! = a repeat was not active; [ ] = another dose, or the depositor's remark. The call rests on the fitted dose curve; in most records, active means well fitted curve in the direction sought with a large enough effect; inconclusive means small, poorly fitted or top-dose-only effect, or another doubt; inactive means no such curve, though single readings can be large; an effect the other way counts as inactive or inconclusive.

SMILES	VP16 counter	GLP1R ag	HEK293 tox	GLP1R inv ag	RORgamma inh
COC(=O)C1=C(c2ccc(Cl)c(C(F)(F)F)c2)C[C@@H]2CC[C@H]1N2C(=O)N1CCC(O)(c2ccc(Cl)cc2)CC1	-	0	0	8.91µM	-
CCc1ccc(OCC(=O)NC(NC(=S)Nc2ccccc2)C(Cl)(Cl)Cl)cc1 (stereo unspecified)	13µM	0	?	4µM	?
O=C(O)CBr	0	-	-	-	0
COc1cccc(NC(=O)CN(C)C(=O)c2ccccc2OCC(=O)Nc2cccc(C(F)(F)F)c2)c1	-	0	?	?	-
COP(=S)(OC)Oc1ccc(S(N)(=O)=O)cc1	-	0	-	-	-
C[C@@]12CCC(=O)C[C@@H]1CC[C@@H]1[C@@H]2CC[C@]2(C)C(=O)CC[C@@H]12	0	-	-	-	0
O=c1cc(-c2ccc(O)c(O)c2)oc2cc(O)cc(O)c12	11µM!	0	0	0	22µM!
C[C@@H]1CCCCO[C@@H](CN(C)CC2CCCCC2)[C@@H](C)CN([C@H](C)CO)C(=O)c2cc(NS(=O)(=O)c3ccc(Cl)cc3)ccc2O1	-	0	?	10µM	-
BrC(Br)Br	0	-	-	-	0
Cc1cc(C)c(NC2=NCCCS2)c(C)c1	0	0	0	?	0
CCC1C(c2ccccc2)NC(c2ccccc2)CC1(O)c1ccc(F)cc1 (stereo unspecified)	?	0	?	11µM	0
O=C(Cl)OCc1ccccc1	0	-	-	-	0
NCC[C@H](NC(=O)[C@@H](N)CCCN=C(N)N[N+](=O)[O-])C(N)=O	0	-	-	-	0
CC(C)C[C@H](NC(=O)CNC(=O)[C@H](CCC(N)=O)NC(=O)[C@H](Cc1ccc(O)cc1)NC(=O)[C@@H](NC(=O)[C@H](Cc1ccc(O)cc1)NC(=O)CNC(=O)[C@@H](N)CCCN=C(N)N)C(C)C)C(=O)O	0	-	-	-	0
Cc1cccc(C)c1NC1=NCCCS1	0	0	0	0	10µM!
Cc1ccc(-n2c(/C=C/c3ccc(Br)s3)nc3ccccc3c2=O)cc1C	-	-	0	11µM	-
Cc1cc(C)c(OCC(=O)N2CCN(c3ncc(C(F)(F)F)cc3Cl)CC2)c(C)c1	0	0	0	?	0
COc1cc(C)cc(CN2CC=C(c3ccccc3)CC2)c1O	?	0	0	?	11.2µM
CN(C)C(=O)Oc1ccc(OCc2nc3ccccc3[nH]2)cc1	11.2µM	0	0	7.08µM	?
COc1cccc(C(=O)CCN[C@@H](C)[C@H](O)c2ccccc2)c1	-	0	-	-	-
CCN(CC)CCNCC(=O)Nc1ccc(Cl)cc1C(=O)c1ccccc1	0	0	0	?	0
Cc1ccc(C(=O)N/N=C/c2ccc(-c3cccc(Cl)c3)o2)cn1	7.1µM	0	?	7.9µM	5µM
CCOP(=S)(OCC)O/N=C(\C#N)c1ccccc1Cl	0	-	-	-	0
CN(C)C(=O)Oc1ccc(OC(=O)N(C)C)cc1	0	0	0	0	0
CN1CCN(c2ncc3ncc(=O)n(C)c3n2)CC1	0	-	-	-	0
SMILES	VP16 counter	GLP1R ag	HEK293 tox	GLP1R inv ag	RORgamma inh
COc1cccc(NP(=O)(Oc2ccccc2)Oc2ccccc2)c1	0	0	0	5.01µM	?
CCOC(=O)[C@]12Cc3cc(Cl)ccc3[C@H]1N(CC(=O)OC)C(=O)c1ccccc12	-	0	?	7.9µM	-
Nc1c([N+](=O)[O-])ccc(Oc2ccccc2)c1Cl	0	-	-	-	0
CCOC(=O)c1ccc(N2C(=O)c3[nH]nc(-c4ccccc4)c3C2c2ccc(CC)cc2)cc1 (stereo unspecified)	-	0	?	11.2µM	-
Cc1ccc(C(=O)n2c(N)nc3ccccc32)cc1	6.31µM	0	0	?	1.58µM
Cc1ccc(CS(=O)(=O)c2ncc(Cl)c(C(=O)Nc3nnc(C(C)C)s3)n2)cc1	7.08µM	0	?	?	?
CCN1CCN(C2=C(NS(=O)(=O)c3ccccc3)C(=O)c3ccccc3C2=O)CC1	?	0	?	0	10µM
COc1ccc(-c2cc(C(F)(F)F)nc(S(=O)(=O)CCCC(=O)Nc3cccc(O)c3)n2)cc1OC	11.2µM	0	?	?	10µM
CN(C)CCCNC(=S)Nc1ccc(-c2ccccc2)cc1	0	0	?	11.2µM	0
Cc1ccc(-c2nc3ccccc3c(=O)n2-c2nccs2)cc1	11.2µM	0	0	0	5.62µM
CC1CC2CCC(O2)C(C)C(=O)OC(C)CC2CCC(O2)C(C)C(=O)OC(C)CC2CCC(O2)C(C)C(=O)OC(C)CC2CCC(O2)C(C)C(=O)O1 (stereo unspecified)	0.501µM	-	-	-	0.112µM
CN(C)NC(=O)CCC(=O)O	0	-	-	-	0
CCn1c(N2CCN(C(=O)C34CC5CC(CC(C5)C3)C4)CC2)nc2ccccc21	0[0.365 µM]	0	?	2µM	0
Cc1cccc(C(=O)Nc2ccc(Cl)cc2C(=O)c2ccccc2)c1	0	0	0	?	0
OC12C3C4CC5C6C4C1C6C(C53)N2CCc1cccc(F)c1 (stereo unspecified)	0	-	-	-	0
C[C@@H]1CCCCO[C@H](CN(C)Cc2ccc(C(F)(F)F)cc2)[C@H](C)CN([C@@H](C)CO)C(=O)c2cc(NC(=O)Cc3ccccc3)ccc2O1	-	0	?	2.8µM	-
CCOC(=O)[C@]12Cc3cc(OC)ccc3[C@H]1N(C1CCCCC1)C(=O)c1ccccc12	-	0	10µM	2.5µM	-
Cc1ccccc1NC(=O)CCl	0	0	0	0	0
CN1CCN(C(=O)COc2ccc3ccccc3c2)CC1	0	0	0	0	0
CCOC(=O)[C@]12Cc3cc(OC)ccc3[C@H]1N(C)C(=O)c1ccccc12	-	0	0	0	-
CCCCN(Cc1ccccc1)C1CCN(CCc2ccccc2)CC1	0	0	0	10µM	0
CCC(=O)Nc1nc2ccccc2n1CCN(C)C	?	0	0	0	?
O=c1[nH]c(=O)n(Cc2ccc(F)cc2)c(O)c1/C=N/Nc1ccccc1	0	0	0	4.5µM	0
